Test results as given in PubChem BioAssay (Tox21).
Inconclusive results are not listed. The source made the active and inactive calls. Unless noted, calls come from the whole dose curve.

How the values were obtained:
[1] = Nuclear factor erythroid 2-related factor 2/antioxidant responsive element (Nrf2/ARE) small molecule agonists: qHTS cell viability counter screen in human keratinocytes (AID 1919968; active = well fitted curve in the direction sought with a large enough effect in the repeat runs; an effect the other way counts as inactive or inconclusive; note: nearly all actives have a fitted effect of over 55% in size; note: potency is the fitted concentration of half-maximal effect)
Outline: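 HaCaT ARE reporter line, 1,500 cells/well; 5 h settle, 37 C/5% CO2; cpd in DMSO pinned; 23 h exposure; CellTiter-Fluor, 1 h; fluorescence.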

[2] = G protein-coupled receptor (GPCR) small molecule agonists, calcium flux assay: HEK293 wild type cell line counter screen (AID 1920065)
Outline: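 Kinetic fluorescence at Ex/Em 480/540, recorded every second over 3 min, served as the read-out after compound addition. Each compound was tested at 15 concentrations in triplicate on cells pre-loaded with calcium dye for 1 h.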

[3] = p53 small molecule agonists, cell-based qHTS assay with human liver microsomes (AID 1963577)
Outline: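 Fluorescence of the beta-lactamase reporter in p53RE-bla cells, detected with LiveBLAzer substrate (2 h, room temperature, dark), served as the read-out after 16 h compound exposure at 37 C with human liver microsomes and NADPH, each 0.5 mg/mL final.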

[4] = p53 small molecule agonists, cell-based qHTS assay with rat liver microsomes (AID 1963578)
Outline: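 Cells carrying a p53 response element–beta-lactamase reporter were plated and rested 5 h, then dosed with compound in DMSO plus rat liver microsomes and NADPH, each at 0.5 mg/mL final. After 16 h at 37 C, LiveBLAzer substrate was added for 2 h.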

[5] = p53 small molecule agonists, cell-based qHTS assay with human liver microsomes: qHTS cell viability counter screen (AID 1963579); note: nearly all actives have a fitted effect of over 45% in size; note: potency is the fitted concentration of half-maximal effect
Outline: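 Cytotoxicity counter screen: p53RE-bla, 4,000 cells/well; 5 h settle, 37 C/5% CO2; cpd + HLM 0.5 mg/mL + NADPH 0.5 mg/mL (final); 16 h, 37 C; CellTiter-Glo, 30 min RT, luminescence.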

[6] = p53 small molecule agonists, cell-based qHTS assay with rat liver microsomes: qHTS cell viability counter screen (AID 1963580); note: nearly all actives have a fitted effect of over 45% in size
Outline: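 p53RE-bla HCT-116 cells were exposed 16 h at 37 C to compounds with rat liver microsomes (0.5 mg/mL) and NADPH (0.5 mg/mL). Viability was measured in the same wells as ATP content by CellTiter-Glo luminescence.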

[7] = p53 small molecule agonists, cell-based qHTS assay (AID 1963582; active = well fitted activation curve with a large enough effect in the signal ratio in the repeat runs, not every such curve was filed as active; the % refers to the signal ratio)
Outline: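 Reporter line: p53RE-bla. Pre-incubation 5 h, 37 C, 5% CO2; compound (DMSO, pin tool) 16 h, 37 C; B/G FRET substrate 2 h RT; fluorescence intensity read.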

[8] = biological target: 5-hydroxytryptamine receptor 2A (Homo sapiens) (UniProt P28223); assay: 5-hydroxytryptamine receptor 2A (HTR2A) small molecule agonists, cell-based qHTS assay (AID 1963587); note: nearly all actives have a fitted effect of over 30% in size; note: potency is the fitted concentration of half-maximal effect
Chain of 5-hydroxytryptamine receptor 2A (Homo sapiens) (P28223 whole entry, looked up): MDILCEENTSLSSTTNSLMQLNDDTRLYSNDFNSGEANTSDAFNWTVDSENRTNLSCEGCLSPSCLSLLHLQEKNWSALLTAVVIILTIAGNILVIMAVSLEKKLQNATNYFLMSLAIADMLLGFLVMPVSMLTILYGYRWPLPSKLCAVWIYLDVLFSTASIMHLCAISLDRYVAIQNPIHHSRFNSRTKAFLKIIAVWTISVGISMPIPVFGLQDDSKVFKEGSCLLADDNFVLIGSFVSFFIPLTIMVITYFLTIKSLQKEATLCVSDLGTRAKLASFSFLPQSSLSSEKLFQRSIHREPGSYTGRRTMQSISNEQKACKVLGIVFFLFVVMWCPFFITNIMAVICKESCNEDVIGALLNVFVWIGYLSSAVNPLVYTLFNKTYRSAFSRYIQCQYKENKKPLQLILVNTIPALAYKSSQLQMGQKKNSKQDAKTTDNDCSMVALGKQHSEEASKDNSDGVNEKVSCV
Outline: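 CHO cells stably expressing human HTR2A, plated 18 h, loaded with calcium dye 1 h at 37 C. Agonist mode: compounds added and intracellular calcium fluorescence recorded kinetically for 2 min at 1 sec intervals.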

[9] = biological target: Muscarinic acetylcholine receptor M1 (Homo sapiens) (UniProt P11229); assay: Cholinergic receptor muscarinic 1 (CHRM1) small molecule antagonists, cell-based qHTS assay (AID 1963588); note: nearly all actives have a fitted effect of over 40% in size
Chain of Muscarinic acetylcholine receptor M1 (Homo sapiens) (P11229 whole entry, looked up): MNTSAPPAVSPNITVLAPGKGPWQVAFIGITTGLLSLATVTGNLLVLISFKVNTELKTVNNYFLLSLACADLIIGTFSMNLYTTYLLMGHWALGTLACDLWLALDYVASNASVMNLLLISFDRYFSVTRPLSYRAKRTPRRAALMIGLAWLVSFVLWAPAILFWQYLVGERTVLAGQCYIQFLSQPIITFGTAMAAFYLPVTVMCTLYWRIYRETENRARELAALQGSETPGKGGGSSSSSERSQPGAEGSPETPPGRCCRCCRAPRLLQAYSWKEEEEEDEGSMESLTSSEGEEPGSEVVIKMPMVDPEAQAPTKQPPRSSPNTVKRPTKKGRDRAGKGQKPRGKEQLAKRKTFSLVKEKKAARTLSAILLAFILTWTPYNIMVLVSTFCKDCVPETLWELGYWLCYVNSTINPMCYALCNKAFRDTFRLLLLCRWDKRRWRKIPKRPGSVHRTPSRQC
Outline: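 CHRM1-CHO calcium-flux assay, antagonist mode. Cells were seeded 18 h, dye-loaded 1 h at 37 C and given compound for 5 min at RT, then acetylcholine was added at 50nM. FDSS fluorescence was read 3 min; 15 concentrations, three runs.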

[10] = biological target: D(2) dopamine receptor (Homo sapiens) (UniProt P14416); assay: Dopamine D2 receptor (DRD2) small molecule agonists, cell-based qHTS assay (AID 1963594); note: nearly all actives have a fitted effect of over 35% in size
Chain of D(2) dopamine receptor (Homo sapiens) (P14416 whole entry, looked up): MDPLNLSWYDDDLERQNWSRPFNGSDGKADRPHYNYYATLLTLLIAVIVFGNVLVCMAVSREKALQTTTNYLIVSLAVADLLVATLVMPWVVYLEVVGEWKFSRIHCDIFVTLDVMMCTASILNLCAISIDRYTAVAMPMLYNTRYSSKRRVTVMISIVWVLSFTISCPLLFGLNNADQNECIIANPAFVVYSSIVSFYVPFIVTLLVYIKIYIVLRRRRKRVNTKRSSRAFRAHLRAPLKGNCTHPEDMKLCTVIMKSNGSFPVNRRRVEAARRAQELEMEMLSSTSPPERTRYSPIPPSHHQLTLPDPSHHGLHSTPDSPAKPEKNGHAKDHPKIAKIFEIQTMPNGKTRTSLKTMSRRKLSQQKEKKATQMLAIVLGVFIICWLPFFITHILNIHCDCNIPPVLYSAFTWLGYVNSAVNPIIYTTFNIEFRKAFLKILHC
Outline: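 HEK293 cells stably expressing human DRD2, pre-treated with PDE inhibitor Ro20-1724 (0.1 mM final) and compound 10 min at room temperature, then stimulated with NKH477 (200nM […]) for 30 min. cAMP read by HTRF (665/620 nm).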

[11] = biological target: KiSS-1 receptor (Homo sapiens) (UniProt Q969F8); assay: Human kisspeptin (KISS1R) small molecule agonists, calcium flux assay in KISS1R-HEK293 cells (AID 1920064; active = well fitted curve in the direction sought with a large enough effect in the repeat runs; an effect the other way counts as inactive or inconclusive)
Chain of KiSS-1 receptor (Homo sapiens) (Q969F8 whole entry, looked up): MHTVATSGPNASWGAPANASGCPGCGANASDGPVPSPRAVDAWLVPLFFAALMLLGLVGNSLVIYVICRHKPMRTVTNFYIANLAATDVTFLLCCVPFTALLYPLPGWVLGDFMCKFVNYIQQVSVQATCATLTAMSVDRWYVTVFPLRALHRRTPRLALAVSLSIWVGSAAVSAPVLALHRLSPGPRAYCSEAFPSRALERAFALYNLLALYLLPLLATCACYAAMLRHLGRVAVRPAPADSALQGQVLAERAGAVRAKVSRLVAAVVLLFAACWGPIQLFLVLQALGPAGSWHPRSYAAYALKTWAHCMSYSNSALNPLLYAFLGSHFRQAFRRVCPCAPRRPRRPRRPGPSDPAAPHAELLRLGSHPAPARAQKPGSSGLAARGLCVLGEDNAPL
Outline: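 Stable human KISS1R HEK293 line; 18 h plating, 37 C/5% CO2; calcium dye 1 h 37 C; compound pin transfer; kinetic fluorescence Ex/Em 480/540, 3 min.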

[12] = biological target: 5-hydroxytryptamine receptor 2A (Homo sapiens) (UniProt P28223); assay: 5-hydroxytryptamine receptor 2A (HTR2A) small molecule antagonists, cell-based qHTS assay (AID 1963586); note: nearly all actives have a fitted effect of over 45% in size; note: potency is the fitted concentration of half-maximal effect
Outline: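 Antagonist-mode intracellular calcium assay: DOI (4 nM) added after 5 min compound pre-incubation at room temperature to dye-loaded HTR2A-CHO cells. Fluorescence followed for 3 min, sampled every second.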

[13] = biological target: Muscarinic acetylcholine receptor M1 (Homo sapiens) (UniProt P11229); assay: Cholinergic receptor muscarinic 1 (CHRM1) small molecule agonists, cell-based qHTS assay (AID 1963589); note: nearly all actives have a fitted effect of over 35% in size
Outline: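 Human M1 in stable CHO line; 18 h plating, 1 h dye load 37 C; cpd added (agonist mode); Ca2+ fluorescence kinetic read, 1 s intervals; 15 conc, 3 runs.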

[14] = cAMP Responsive Elements (CRE) small molecule agonists, cell-based qHTS assay (AID 1963590)
Outline: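 HEK 293T CRE-bla, 2,000 cells/well, 18 h preincubation 37 C/5% CO2; cpds (DMSO) pinned, 3 h; LiveBLAzer B/G FRET substrate, 2 h RT.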

[15] = cAMP Responsive Elements (CRE) small molecule antagonists, cell-based qHTS assay (AID 1963591; active = well fitted inhibition curve with a large enough effect in the signal ratio in the repeat runs, not every such curve was filed as active; the % refers to the signal ratio)
Outline: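 Beta-lactamase reporter read by FRET substrate (LiveBLAzer B/G) after 2 h at room temperature. CRE-bla HEK293T cells had received compound plus 0.25 uM (final) NKH477 for 3 h at 37 °C.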

[16] = biological target: Beta-2 adrenergic receptor (Homo sapiens) (UniProt P07550); assay: Adrenergic beta2 receptor (ADRB2) small molecule antagonists, cell-based qHTS assay (AID 1963592); note: series mostly up to about 92 µM; nearly all actives have a fitted effect of over 50% in size
Chain of Beta-2 adrenergic receptor (Homo sapiens) (P07550 whole entry, looked up): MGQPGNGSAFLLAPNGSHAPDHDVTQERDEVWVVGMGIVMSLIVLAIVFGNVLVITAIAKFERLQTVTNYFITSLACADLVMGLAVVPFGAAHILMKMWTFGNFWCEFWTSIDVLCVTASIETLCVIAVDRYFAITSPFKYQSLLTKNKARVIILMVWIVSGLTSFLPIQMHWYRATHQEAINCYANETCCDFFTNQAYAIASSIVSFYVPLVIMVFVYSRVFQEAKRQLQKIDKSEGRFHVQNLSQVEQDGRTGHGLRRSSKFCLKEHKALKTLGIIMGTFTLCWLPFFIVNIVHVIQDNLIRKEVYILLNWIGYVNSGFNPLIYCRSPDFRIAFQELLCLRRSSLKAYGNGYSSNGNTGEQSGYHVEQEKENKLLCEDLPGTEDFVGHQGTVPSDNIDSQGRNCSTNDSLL
Outline: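 Cells (CHO, stable ADRB2 overexpression) incubated 18-20hr at 37C; compounds added from DMSO; agonist mix (1nM isoproterenol, 100uM IBMX, 25uM Ro-20-1724) added; 0.5hr RT; d2-cAMP and anti-cAMP-cryptate added; 1hr RT; 665/615 nm read.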

[17] = biological target: Beta-2 adrenergic receptor (Homo sapiens) (UniProt P07550); assay: Adrenergic beta2 receptor (ADRB2) small molecule agonists, cell-based qHTS assay (AID 1963593);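 note: CHO cells stably overexpressing human ADRB2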
Outline: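 CHO cells stably over-expressing ADRB2 were plated overnight at 37C, then dosed with compounds plus a stimulation mix containing 100uM IBMX and 25uM Ro-20-1724 for 0.5hr at room temperature. cAMP was measured by HTRF competition, 1hr.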

[18] = biological target: D(2) dopamine receptor (Homo sapiens) (UniProt P14416); assay: Dopamine D2 receptor (DRD2) small molecule antagonists, cell-based qHTS assay (AID 1963595; active = well fitted inhibition curve with a large enough effect in the signal ratio in the repeat runs, with a control signal flat; the % refers to the signal ratio; note: potency is the fitted concentration of half-maximal effect)
Outline: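 Stable D2 receptor HEK293 line, 24 h after seeding. Compound preincubated 10 min, then quinpirole (12 nM) with forskolin analogue NKH477 (200 nM), 30 min, room temperature. Detection by time-resolved FRET of cAMP.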

[19] = p53 small molecule agonists, cell-based qHTS assay: qHTS cell viability counter screen (AID 1963581); note: nearly all actives have a fitted effect of over 45% in size; note: potency is the fitted concentration of half-maximal effect
Outline: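 HCT-116 p53RE-bla cells, 4,000/well, plated 5 h before compound pin transfer; 16 h at 37 C; bla substrate 2 h RT; then CellTiter-Glo, 30 min RT, luminescence.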

Measured: Potency

C[C@@H](NCCCc1cccc(C(F)(F)F)c1)c1cccc2ccccc12
inactive: [2] | [3] | [4] | [5] | [6] | [7] | [9] | [10]
active: [1] 29.8 µM | [8] 23.9 µM

CC(=O)NNC(C)=O
not listed: [3] | [4] | [7] | [19]
inactive: all other assays above

CCCCOCC(C)OCC(C)O (centres undefined)
not listed: [3] | [4] | [6] | [7] | [12] | [15] | [16]
inactive: all other assays above

CCCCCCCCNC
not listed: [3] | [4] | [5] | [7] | [17]
inactive: all other assays above

CCN1CCN(C(=O)N[C@@H](C(=O)N[C@@H]2C(=O)N3C(C(=O)O)=C(CSc4nnnn4C)CS[C@H]23)c2ccc(O)cc2)C(=O)C1=O
not listed: [2] | [10] | [11] | [17] | [19]
inactive: all other assays above

CC(C)(C)CC(C)(C)c1ccc(OCCO)cc1
not listed: [8] | [9] | [11] | [14] | [15] | [16] | [17]
inactive: all other assays above

CC(=O)SCc1ccco1
not listed: [3] | [4] | [7] | [9] | [17] | [19]
inactive: all other assays above

O=C(NO)C1(NS(=O)(=O)c2ccc(Oc3ccc(F)cc3)cc2)CCOCC1
not listed: [3] | [4] | [7] | [11] | [15] | [17]
inactive: all other assays above

CC(C)CCCC(C)CC=O (centres undefined)
not listed: [2] | [3] | [7] | [8] | [11] | [13] | [17]
inactive: all other assays above

NCCCCCCNCCCCCCN
inactive: [1] | [11] | [2] | [5] | [19] | [12] | [8] | [13] | [14] | [16]

CCOC(=O)c1ccccc1OC
inactive: [1] | [6] | [19] | [12] | [14] | [15] | [16] | [10] | [18]

Cc1cccc(C)c1NC(=O)C(C)N (centres undefined)
inactive: [1] | [2] | [3] | [5] | [6] | [14] | [16] | [17] | [10] | [18]

CCC1(c2cnc[nH]2)Cc2ccccc2C1
not listed: [3] | [4] | [5] | [6] | [7] | [15] | [17] | [19]
inactive: all other assays above

COCC(=O)O[C@]1(CCN(C)CCCc2nc3ccccc3[nH]2)CCc2cc(F)ccc2[C@@H]1C(C)C
active: [1] 23.7 µM | [12] 5.16 µM
not listed: [6] | [7] | [11] | [14] | [15] | [17] | [19]
inactive: all other assays above

CCCCCCCCCCCCCCC[C@H](O)[C@@H](N)CO
not listed: [2] | [8] | [10] | [11]
inactive: all other assays above

C[C@@H](Oc1ccc(CNC(=O)c2cccnc2Oc2ccc3c(c2)OCO3)c(F)c1)C(=O)O
not listed: [3] | [4] | [5] | [7] | [15] | [17] | [19]
inactive: all other assays above

[Cl][Bi]([Cl])([c]1ccccc1)([c]1ccccc1)[c]1ccccc1
inactive: [2] | [3] | [4] | [12] | [9] | [16] | [10]
active: [1] 6.08 µM | [5] 4.05 µM | [19] 9.07 µM | [18] 13.6 µM

CC/C(=C(/c1ccc(O)cc1)c1ccc(OCCN(C)C)cc1)c1ccccc1
inactive: [11] | [2] | [10]
active: [1] 18 µM | [5] 26.9 µM | [8] 28.8 µM

CC/C(=C(\c1ccc(O)cc1)c1ccc(OCCN(C)C)cc1)c1ccccc1
inactive: [11] | [2] | [12] | [9] | [17] | [10]
active: [1] 30.7 µM | [5] 20.5 µM | [19] 20.5 µM

CCCCCCCCCCCCCCCCN
active: [8] 23.9 µM
not listed: [5] | [11] | [12] | [14] | [17] | [18]
inactive: all other assays above

CCCC(=O)OCCc1ccccc1
not listed: [2] | [8] | [13] | [16] | [17] | [19]
inactive: all other assays above

CCn1nc(C(=O)O)c(=O)c2cc3c(cc21)OCO3
inactive: [1] | [12] | [9] | [13] | [16] | [10] | [18]

CSCC[C@H](NC(=O)[C@H](Cc1c[nH]c2ccccc12)NC(=O)CCNC(=O)OC(C)(C)C)C(=O)N[C@@H](CC(=O)O)C(=O)N[C@@H](Cc1ccccc1)C(N)=O
not listed: [3] | [4] | [7] | [8] | [9] | [12] | [13] | [17]
inactive: all other assays above
